Experimental findings from PubChem BioAssay AID1985 (Southern Research Specialized Biocontainment Screening …, 2009) are described below.

Hit rate of the full screen: of about 2,300 compounds, about 1,000 (43%) were called active. No rule for the calls is given here. The set was probably picked from earlier hits. This is one part of the list. Measured potencies and affinities stand elsewhere.

The nature of the assay: PhoP regulon inhibitor project modified counter assay, GFP fluorescence readout, dose response (AID 1985). Conditions: S. Typhi, 4 h; series mostly up to 150 µM; inhibition: at the top concentration.
The inhibition is the change of the read-out against control, counted positive when it falls. As to `COc1ccc(Cl)cc1C(=O)C1CCCN(CCO)C1` (stereo not given), the “inhibition” value is -12.2% (inactive).

Turning to `COc1c(Br)cc2c(C)c(C(=O)N3CCOCC3)oc2c1Br`, the “inhibition” value was -17.8% (inactive). The same measure for `CCCCCCOc1ccc(CN2CCN(CC)CC2)cc1`: 28.1% (inactive); for `CCCN(CCC)c1nc(C)cc(C(C#N)c2nc3ccccc3o2)n1` (stereo not given): -11.7% (inactive); for `CN(CC(=O)NCc1ccncc1)S(=O)(=O)c1ccccc1`: -30.7% (inactive). With `O=c1cc(-c2ccc(Cl)cc2)[nH][nH]1`, the “inhibition” value is -26% (inactive). As for `Cc1cc(N=Nc2ccccc2)c(NCC(O)C(O)C(O)CO)cc1C` (stereo not given), the “inhibition” value is 10.9% (inactive). As to `O=C1c2ccccc2C(=O)N1CCCP(=O)(O)CCc1ccccc1`, the “inhibition” value is -26.5% (inactive).

Turning to `Cc1ccc(C)c(N/C(N)=N/c2nc(C)cc(C)n2)c1`, the “inhibition” value was 9.72% (inactive). With `Cc1cc(C)c(-n2nnnc2SC(C)C)c(C)c1`, the “inhibition” value was -0.97% (inactive).

As to `Cc1ccccc1N1C(N)=NC(N)=NC1(C)C`, the “inhibition” value was -6.52% (inactive). As for `COc1cc(/C=N/N(C)S(=O)(=O)c2ccc(C)cc2)cc([N+](=O)[O-])c1O`, the “inhibition” value was 36.4% (inactive). As to `COc1ccccc1CNC(=O)Cn1c(=O)oc2cc(S(=O)(=O)N3CCCC3)ccc21`, the “inhibition” value is 12.1% (inactive). Consider `CCCCN1/C(=C/c2cccc[n+]2C)Sc2cc(NC(C)=O)ccc21`, for which the “inhibition” value is 5.75% (inactive). Next, `CCCCc1cc(=O)oc2cc(C)c(CN3CCCC3)c(O)c12`: 20.6% (inactive); `O=C(NC(O)C(=O)c1ccccc1)c1ccc(F)cc1` (stereo not given): -23.6% (inactive). Next, `O=C(/C=C/c1ccc(Cl)cc1Cl)NCc1ccncc1`: 16.7% (inactive). The same measure for `COc1ccccc1/C=C/C(=O)Nc1cccc(C(C)=O)c1`: 24.2% (inactive). As for `Cc1ccc(N2C(N)=C(C#N)C(c3cccnc3)C3=C2CC(C)(C)CC3=O)cc1` (stereo not given), the “inhibition” value was -21.1% (inactive).

Take `COc1cc(CNC2CCCC2)cc(Cl)c1OCc1ccccc1Cl`: the “inhibition” value is -28.1% (inactive).

Take `OCCCCNCc1ccc(OCc2ccccc2Cl)cc1`: the “inhibition” value was 23.7% (inactive). As to `CCOc1cc(CNC(C)(C)CO)cc(Br)c1OCc1ccc(Cl)cc1Cl`, the “inhibition” value was 32.3% (inactive). The same measure for `CCOC(=O)c1c(C)[nH]c(C(=O)CN2C(=O)NC(C)(c3ccc4ccccc4c3)C2=O)c1C` (stereo not given): -6.21% (inactive); for `Cc1cc(=O)oc2ccc(OCC(=O)N3CCC(C)CC3)cc12`: 14.8% (inactive); for `O=C(O)COc1ccc(F)cc1Br`: 3.92% (inactive). Next, `O=C(COc1ccc(Cl)cc1)N1CCN(C2CCCC2)CC1`: -26.3% (inactive); `CC1CC1C(=O)Nc1nc2ccc(S(C)(=O)=O)cc2s1` (stereo not given): 6.02% (inactive); `CCOC(=O)Cc1csc(NC(=O)c2ccc(S(=O)(=O)N3CCCC3)cc2)n1`: -6.85% (inactive).

Consider `Cc1ccc(-c2nc(C(=O)NCCCN(C)C)cc3c2[nH]c2ccccc23)cc1`, for which the “inhibition” value was 15.2% (inactive). The same measure for `O=C(Nc1nccs1)c1ccc(Cl)cc1[N+](=O)[O-]`: 2.12% (inactive); for `O=C(Cn1cnc2cc([N+](=O)[O-])ccc2c1=O)Nc1ccccc1Cl`: 4.55% (inactive); for `CCCCNC(=S)Nc1ccc([N+](=O)[O-])cc1`: 37.9% (inactive). The same measure for `O=C(NCCCN1CCOCC1)C(C(=O)c1ccccc1)n1ccccc1=O` (stereo not given): 25.3% (inactive); for `COc1cc(CNCCc2c[nH]c3ccccc23)ccc1OCc1ccccc1F`: 8.11% (inactive). Next, `COc1cc(CNc2ccc(N3CCN(C(C)=O)CC3)cc2)ccc1OCc1ccccc1`: -2.24% (inactive). `COc1ccc(CNCCc2c[nH]c3ccccc23)c(OC)c1C`: the “inhibition” value was 0.46% (inactive).

As for `O=C(Cn1c(C(F)(F)F)nc2ccccc21)NCCCN1CCOCC1`, the “inhibition” value is -22.6% (inactive).

Take `Cc1ccc(S(=O)(=O)N(Cc2n[nH]c(=S)n2-c2ccccc2)c2ccccc2)cc1`: the “inhibition” value was -23% (inactive). With `COc1ccccc1OCc1nnc(SCC(=O)NCc2ccco2)n1Cc1ccco1`, the “inhibition” value is -24.1% (inactive). With `O=C(Nc1ccc(Br)cc1)N1CCCCC1`, the “inhibition” value is 22.6% (inactive). Regarding `O=C(Cn1nc(Cl)nc1Cl)c1ccc([N+](=O)[O-])cc1`, the “inhibition” value was 27.9% (inactive). The same measure for `COc1ccc(C(=O)NNS(=O)(=O)c2ccccc2)cc1OC`: -24% (inactive). For the molecule `CCn1c(CNC(=O)c2ccc(OC)cc2)nnc1SC`, the “inhibition” value is 1.63% (inactive). Next, `CN(C)S(=O)(=O)c1cccc(NC(=O)c2cnccn2)c1`: 10.4% (inactive); `COc1cc(C(=O)NC(=S)Nc2cccc3nc(C)ccc23)cc(OC)c1OC`: -5.39% (inactive); `CCOc1ccc2nnnn2n1`: -9.4% (inactive). The same measure for `COc1ccc2c(c1)cc1n2CCN=C1N`: -17.6% (inactive); for `COCCCNC(=O)c1cc(OC)c(OC)c(OC)c1`: 10.2% (inactive).

Regarding `CCOCCCNC(=O)C(c1ccc(OC)cc1)N(Cc1cccs1)C(=O)c1ccccn1` (stereo not given), the “inhibition” value was 9.15% (inactive). The same measure for `CCC(C)(C)NC(=O)COc1ccc(C(=O)c2ccccc2)cc1`: -7.83% (inactive); for `Cc1ccc(OCC(=O)N2CCN(S(C)(=O)=O)CC2)cc1`: -33.7% (inactive). Take `Cc1oc2nc(SCCCC(=O)NCCCO)nc(N)c2c1C`: the “inhibition” value is -14.7% (inactive). The same measure for `COc1cc(C(=O)Nc2ccc3c(c2)OCCO3)ccc1OC(C)C`: 28.5% (inactive); for `CCCC(C(=O)NCC1CCCO1)N(Cc1ccco1)C(=O)CNS(=O)(=O)c1ccc(F)cc1` (stereo not given): 23% (inactive); for `O=C1c2ccccc2C(=O)N1CCC(c1ccccc1)c1ccco1` (stereo not given): -29.2% (inactive).

Regarding `O=c1oc2ccccc2c(O)c1C(c1ccccn1)c1c(O)c2ccccc2oc1=O`, the “inhibition” value is 13.5% (inactive). Next, `O=C(CC(=O)NCc1ccccc1)NCc1ccccc1`: -27.6% (inactive); `Cc1cc(C)c2nc(/N=C(\N)NC(=O)c3ccccc3)nc(C)c2c1`: -14.7% (inactive); `S=C(Nc1ccccc1Cl)N(Cc1ccccc1)Cc1ccccn1`: -19.1% (inactive). For the molecule `O=C(NC(=O)c1ccccc1)OCC1CCCN2CCCCC12` (stereo not given), the “inhibition” value is 0.4% (inactive). For `CC(C)(C)c1ccc(C(=O)NNC(=O)Cc2ccccc2)cc1`, the “inhibition” value is -18.7% (inactive). Next, `O=C(c1cccs1)N1CCN(S(=O)(=O)c2ccccc2)CC1`: -1.71% (inactive); `Cc1cc(C(=O)Nc2cccnc2)on1`: -8.91% (inactive); `O=C(CCCc1ccccc1)Nc1cccnc1`: 21.9% (inactive). Turning to `CCOC(=O)c1ccc(NC(=O)c2cc3c(s2)CCC3)cc1`, the “inhibition” value is -14.7% (inactive). The same measure for `Cc1cc(C)c([C@@H]2C[C@H]3CN(C4CCCC4)C(=O)[C@]34CCCN24)c(-n2cccn2)c1`: 7.68% (inactive); for `CC(C)(C)c1ccc(OCCCNC2CCCC2)cc1`: 19.2% (inactive); for `O=C(CCCOc1ccc(Cl)cc1Cl)NNC(=O)C1CCC1`: 32.7% (inactive). The same measure for `CSCCC(NC(=O)c1ccc(Br)cc1)C(=O)O` (stereo not given): -19.7% (inactive); for `CCOc1ccc(NC(=O)c2ccc(N)cc2)cc1`: 22.8% (inactive); for `CCCOc1ccc(C(=O)NNC(=S)NC(=O)c2ccco2)cc1`: 37.2% (inactive). As for `Cc1ccc(CCNC(=O)C2CCN(S(=O)(=O)N3CCCC3)CC2)cc1`, the “inhibition” value is 2.57% (inactive). The same measure for `O=C1C=C(c2ccc(Cl)cc2)C(=O)N1Nc1ccccc1`: -5.69% (inactive).

Take `CCCn1c(SCc2ccc(Cl)cc2)nc2c1c(=O)[nH]c(=O)n2C`: the “inhibition” value was -8.46% (inactive).

`CN1CCCN(C(c2ccccc2)c2ccc(Cl)cc2)CC1` (stereo not given): the “inhibition” value was 20.4% (inactive).
